Screens as filed in PubChem.
An excerpt weighted towards active compounds, which were near 7.6% of everything screened.
KCNH2 3.1 inh – KCNH2 3.1 (human) potassium channel inhibition; U2OS KCNH2 3.1, thallium flux FluxOr; stronger effect = lower value; activity change, % (tested at about 1.8 µM); 0.95% of 340,000 active;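 active = maximum activity change below -70%; inconclusive = maximum activity change from -70% to -50%; inactive = maximum activity change above -50%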;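 also: thallium influx rate constant from kinetic fluorescence after stimulation buffer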
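FluxOr-based Tl+ influx in U2OS cells transduced with KCNH2 3.1 virus; rate constants normalized to DMSO controls.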
KB-V1 cytotox – kills drug-selected multidrug resistant KB-V1 cells | KB-V1 MDR cells viability, CellTiter-Glo, 72 h | Potency, µM (highest dose often 46.1 µM), hits mostly cytotoxic | 3.4% of 400,000 active; also: nearly all actives have a fitted effect of over 60% in size
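KB-V1 cells (P-gp-expressing MDR subline of KB-3-1) in phenol-red-free DMEM with 10% FBS were exposed to library compounds over a concentration series for 72 h at 37 degrees C. Viability read by CellTiter-Glo luminescence; concentration-effect curves fitted after normalization.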
MCF10A rerep – inducers of DNA re-replication in MCF 10A breast cells; MCF 10A DNA re-replication, Hoechst nuclear intensity, 48 h; Potency, µM (doses to about 46.1 µM), usual class: activators; 2.9% of 350,000 active; AID 624296; also: nearly all actives have a fitted effect of over 50% in size
SW480 rerep – induces DNA re-replication in SW480 colon adenocarcinoma cells. SW480 DNA re-replication, Hoechst DNA content imaging, 48 h. Potency, µM (highest dose often 46.1 µM), usual class: activators. 1.8% of 340,000 active. AID 624297; also: nearly all actives have a fitted effect of over 55% in size
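Compounds, transferred as 23 nL by pin tool, were incubated with cells for 48 hr; DNA content per nucleus was then quantified by Hoechst staining and fluorescence plate imaging.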
KCNH2 WT inh – blocks the wildtype human KCNH2 potassium channel; 0.37% of 340,000 active; activity change, % at 1.84 µM; U2OS, BacMam KCNH2, thallium flux FluxOr; stronger effect = lower value; Q12809; AID 720551;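 active = maximum activity change below -70%; inconclusive = maximum activity change between -70% and -50%; inactive = maximum activity change above -50%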
Target sequence (Q12809 whole entry, looked up): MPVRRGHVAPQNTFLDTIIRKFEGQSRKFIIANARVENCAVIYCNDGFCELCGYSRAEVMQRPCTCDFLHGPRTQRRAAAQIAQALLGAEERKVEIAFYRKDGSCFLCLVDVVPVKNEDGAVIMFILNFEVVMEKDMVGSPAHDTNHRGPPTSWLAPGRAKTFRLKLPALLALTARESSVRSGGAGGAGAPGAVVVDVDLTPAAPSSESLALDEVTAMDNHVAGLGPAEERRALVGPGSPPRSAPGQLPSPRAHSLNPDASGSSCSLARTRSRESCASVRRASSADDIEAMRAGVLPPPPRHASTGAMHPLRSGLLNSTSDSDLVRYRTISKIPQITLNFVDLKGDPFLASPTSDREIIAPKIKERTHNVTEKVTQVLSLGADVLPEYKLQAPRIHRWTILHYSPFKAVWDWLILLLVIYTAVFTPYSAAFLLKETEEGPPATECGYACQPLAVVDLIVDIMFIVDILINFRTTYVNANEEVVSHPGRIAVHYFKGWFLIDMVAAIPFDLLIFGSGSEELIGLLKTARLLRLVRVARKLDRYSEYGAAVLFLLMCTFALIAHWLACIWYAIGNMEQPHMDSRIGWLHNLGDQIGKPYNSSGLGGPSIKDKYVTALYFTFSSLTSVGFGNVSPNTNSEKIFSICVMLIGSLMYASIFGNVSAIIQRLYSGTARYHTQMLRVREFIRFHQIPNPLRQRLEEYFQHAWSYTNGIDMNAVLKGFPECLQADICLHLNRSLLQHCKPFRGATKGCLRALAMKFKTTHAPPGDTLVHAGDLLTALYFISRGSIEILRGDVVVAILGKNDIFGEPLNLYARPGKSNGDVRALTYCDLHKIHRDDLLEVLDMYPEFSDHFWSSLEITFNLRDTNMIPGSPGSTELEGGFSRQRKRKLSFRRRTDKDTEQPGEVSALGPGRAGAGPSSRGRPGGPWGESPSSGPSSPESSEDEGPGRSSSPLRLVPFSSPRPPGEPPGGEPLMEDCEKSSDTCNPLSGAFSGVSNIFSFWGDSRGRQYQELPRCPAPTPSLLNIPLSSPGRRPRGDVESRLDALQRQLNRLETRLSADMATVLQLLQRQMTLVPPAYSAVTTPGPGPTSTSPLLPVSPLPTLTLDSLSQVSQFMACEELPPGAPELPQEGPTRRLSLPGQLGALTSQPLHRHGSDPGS
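U2OS cells were transduced with wild-type KCNH2 virus (2.03 x 10^8 / mL) for 4 h at room temperature, then cultured overnight at 37 C. Thallium flux was read with FluxOr dye. Rate constants were normalized to DMSO controls.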
KB-3-1 cytotox – KB-3-1 parental cell cytotoxicity | 1.4% of 400,000 active | Potency, µM (doses to about 46.1 µM), actives largely listed as cytotoxic | KB-3-1 viability, CellTiter-Glo ATP luminescence, 72 h | AID 1347075; also: nearly all actives have a fitted effect of over 60% in size
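Luminescent ATP read-out (CellTiter-Glo) measures survival of drug-naive KB-3-1 cells after 72 h compound exposure at 37 °C. Titration series was screened from lowest to highest concentration, with DMSO vehicle plates as background controls.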
Large screens that a line does not name were inactive. Unless noted, calls follow the shape of the dose curve; as a rule, active = well fitted curve in the direction sought with a large enough effect; inconclusive = small, poorly fitted or top-dose-only effect, or another doubt; inactive = no such curve, though single readings can be large; an effect the other way counts as inactive or inconclusive.

Cc1ccc(S(=O)(=O)N2CCOCC2)cc1NC(=O)C(c1ccc(Cl)cc1)C(C)C (configuration not stated)	KB-V1 cytotox inconclusive
Cc1ccccc1N1CCN(c2ncnc3c2cnn3Cc2ccc(Cl)cc2)CC1	KB-V1 cytotox inconclusive, KB-3-1 cytotox 18µM
FC(F)(F)c1cccc(-n2c(Cn3nnc4ccccc43)n[nH]c2=S)c1	SW480 rerep 2.59µM
CC(Oc1ccccc1F)C(=O)/C=C/N(C)C (configuration not stated)	KB-V1 cytotox inconclusive
Cc1cccc(NC(=S)NNC(=O)c2ccccc2Br)c1	KB-V1 cytotox inconclusive
Cc1ccc(NC(=O)C(Cc2ccccc2)NC(=O)OCc2ccccc2)cc1C (configuration not stated)	KB-V1 cytotox 5.8µM
O=C(Nc1nc2ccc(S(=O)(=O)N3CCCC3)cc2s1)C1CCCCC1	KB-V1 cytotox 3.7µM, MCF10A rerep 10µM, SW480 rerep 7.3µM, KB-3-1 cytotox 2.6µM
CCOCCn1c(SCc2ccccc2)nc2c1c(=O)[nH]c(=O)n2C	none
CC(Oc1ccc(F)cc1Br)c1nc2ccccc2c(=O)[nH]1 (configuration not stated)	none
NS(=O)(=O)c1ccc(CCNC(=O)c2cccc(OC(F)F)c2)cc1	none
CC1CCN(C(=O)c2cnn(-c3cccc(Cl)c3)c2C2CCN(C(=O)OC(C)(C)C)CC2)CC1	none (no result: KCNH2 3.1 inh, MCF10A rerep, SW480 rerep, KCNH2 WT inh)
N#Cc1cc2cc3ccccc3nc2n2c(=O)c3ccccc3nc12	none
c1coc(CN(Cc2ccco2)c2ncnc3c2oc2ccccc23)c1	KB-V1 cytotox 16µM, MCF10A rerep inconclusive, SW480 rerep inconclusive, KB-3-1 cytotox inconclusive
CCOC(=O)C1CCN(C(=O)C2CCN(S(=O)(=O)c3cc(Cl)ccc3Cl)CC2)CC1	KB-V1 cytotox 23µM
Oc1ccc(/C=N/NC(=S)N/N=C/c2ccc(O)cc2)cc1	MCF10A rerep inconclusive
COc1cccc2c1C(=O)C=C(C)C2=O	KB-V1 cytotox inconclusive, MCF10A rerep 23µM, SW480 rerep inconclusive, KB-3-1 cytotox inconclusive
CCC(Sc1nnc(-c2ccc(OC)cc2)c(-c2ccc(OC)cc2)n1)C(=O)Nc1cccc(OC)c1 (configuration not stated)	none (no result: KCNH2 3.1 inh, MCF10A rerep, SW480 rerep, KCNH2 WT inh)
C[C@]12CC[C@@H]3c4ccc(O)cc4CC[C@H]3[C@@H]1C[C@@H](O)[C@@H]2O	KB-V1 cytotox inconclusive, MCF10A rerep inconclusive
CN(C)CCNc1ncnc2ccc(-c3ccc4c(c3)OCO4)cc12	none (no result: KCNH2 3.1 inh, MCF10A rerep, SW480 rerep, KCNH2 WT inh)
CCN(C1CCS(=O)(=O)C1)S(=O)(=O)c1ccc(OC)c(OC)c1 (configuration not stated)	none
O=C(Nc1nc(-c2nc3ccccc3s2)cs1)C1COc2ccccc2O1 (configuration not stated)	KCNH2 3.1 inh -83, KB-3-1 cytotox inconclusive
COc1cccc2c3cccc(OC)c3c3[nH]cnc3c12	KB-V1 cytotox inconclusive, MCF10A rerep 20.6µM, SW480 rerep inconclusive, KB-3-1 cytotox inconclusive (no result: KCNH2 3.1 inh)
CC(=O)Oc1ccc(C)cc1	none (no result: KCNH2 3.1 inh, KB-V1 cytotox, KCNH2 WT inh, KB-3-1 cytotox)
COc1ccc(C(=O)NC2CCCCCC2)cc1S(=O)(=O)N1CCCc2ccccc21	KB-3-1 cytotox inconclusive
COc1cccc(NC(=O)C2CCC(CNS(=O)(=O)c3cccs3)CC2)c1 (configuration not stated)	MCF10A rerep inconclusive, SW480 rerep 21µM, KB-3-1 cytotox inconclusive
Nc1nc2c(-c3ccc(Br)cc3)nnn2c2ccccc12	MCF10A rerep 5.17µM, SW480 rerep 10.3µM
Cc1ccc(S(=O)(=O)NCC(=O)N(CC(=O)NCC2CCCO2)Cc2ccccc2Cl)cc1 (configuration not stated)	KCNH2 WT inh -233
CCOc1ccccc1C(=O)N(Cc1cccs1)c1ccc(Cl)cc1	KB-3-1 cytotox inconclusive (no result: KCNH2 3.1 inh, MCF10A rerep, SW480 rerep, KCNH2 WT inh)
c1ccc(CN2CCN(c3nc(N4CCOCC4)c4ccccc4n3)CC2)cc1	KB-V1 cytotox inconclusive, MCF10A rerep 16µM, SW480 rerep inconclusive
CC1CCC/C(=C(\C#N)c2nc(-c3cc4ccccc4oc3=O)cs2)C1 (configuration not stated)	KB-V1 cytotox 8.2µM, KB-3-1 cytotox inconclusive
Cc1ccc2nc(-c3ccc(C)c(NC(=O)COc4ccccc4Cl)c3)oc2c1	KB-3-1 cytotox inconclusive (no result: KCNH2 3.1 inh, MCF10A rerep, SW480 rerep, KCNH2 WT inh)
COc1ccccc1NC(=S)N/N=C/c1cccc(C)c1	KB-V1 cytotox inconclusive, MCF10A rerep inconclusive, SW480 rerep inconclusive, KB-3-1 cytotox 15µM
CCCNC(=O)c1c(N)n(-c2cc(OC)cc(OC)c2)c2nc3ccccc3nc12	MCF10A rerep 16.4µM, SW480 rerep 9.2µM
COC(=O)C1(c2ccccc2)NC(c2cccs2)C2C(=O)N(C)C(=O)C21 (configuration not stated)	none
CCCn1c(SCC(=O)N2c3ccccc3CCc3ccccc32)nc2c1c(=O)n(C)c(=O)n2C	KB-V1 cytotox 4.11µM
CCN(CC)S(=O)(=O)c1cccc(C(=O)NCCc2ccccc2)c1	KB-V1 cytotox 9.2µM
COc1ccc(-c2nnc(SCC(=O)NCc3ccco3)o2)cc1	none
COc1cccc(C(=O)Nc2nc3ccc(S(=O)(=O)N4CCCC4)cc3s2)c1	KB-V1 cytotox inconclusive, KB-3-1 cytotox 13µM (no result: KCNH2 3.1 inh, MCF10A rerep, SW480 rerep, KCNH2 WT inh)
COc1ccc(-c2nc(-c3ccccc3)ncc2S(C)(=O)=O)cc1	none
CCOC(=O)c1c(-c2ccccc2)csc1NC(=O)CSc1nncs1	KB-V1 cytotox inconclusive
O=S(=O)(Nc1nc2ccccc2nc1Cl)c1ccccc1C(F)(F)F	none
N=C1SCC(=O)N1/N=C/c1ccccc1	KB-V1 cytotox 6.51µM, SW480 rerep inconclusive, KB-3-1 cytotox 7.31µM
Cc1ccc(N/C(N)=N/c2nc(C)cc(N3CCCCC3)n2)c(C)c1	KCNH2 3.1 inh -97, KB-V1 cytotox 10µM, MCF10A rerep 18µM, SW480 rerep inconclusive, KB-3-1 cytotox 16µM
COc1ccc(Cl)cc1NC(=O)CN(C)CC(=O)Nc1cc(OC)c(OC)c(OC)c1	MCF10A rerep inconclusive, SW480 rerep inconclusive, KB-3-1 cytotox 4.61µM
O=C1C=C(Nc2cccc3cccnc23)c2ccccc2C1=O	KB-V1 cytotox 5.8µM, MCF10A rerep 3.7µM, SW480 rerep 7.3µM, KB-3-1 cytotox 5.8µM
Cc1ccc(-c2cc(C(=O)N/N=C/c3c[nH]c4ccccc34)n[nH]2)o1	SW480 rerep 3.7µM (no result: KCNH2 WT inh)
CCN1C(=O)[C@H]2[C@@H](c3ccc(-c4ccc5c(c4)OCO5)c(OC)c3)N[C@@](Cc3ccccc3)(C(=O)OC)[C@H]2C1=O	KCNH2 3.1 inh -111, KB-V1 cytotox inconclusive, MCF10A rerep inconclusive
O=C(NCc1ccccc1CN1CCCC1)c1cc2ccccc2o1	MCF10A rerep inconclusive
COCCCNc1cc(C)nc2ccccc12	none
C[C@@H](CN1CCC(Cc2ccccc2)CC1)[C@@H](O)c1ccc(O)cc1	KCNH2 3.1 inh -217, MCF10A rerep inconclusive
